Results on 7 compounds are retold here after PubChem BioAssay (EPA / NIEHS).

Assay [1] is described as follows: ATG_PBREM_CIS: Attagene CIS-FACTORIAL HepG2 Assay for human Phenobarbital-responsive Enhancer Module (PBREM) (AID 2282955). The conditions noted are these: HepG2 PBREM cis-reporter, Attagene multiplexed transcription; actives raise or lower the signal. Summed up:
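Readout: reporter mRNA, fluorescent RT-PCR fragments separated by capillary electrophoresis. System: HepG2 transiently transfected with cis-regulated reporter units. Exposure: 24 h. Analysis: bidirectional, DMSO baseline.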

In assay [2] the target is Paired box protein Pax-6 (Homo sapiens) (UniProt P26367). The assay is described as follows: ATG_Pax6_CIS: Attagene CIS-FACTORIAL HepG2 Assay for human Paired Box 6 (PAX6) (AID 2282956). The settings on record: HepG2 CIS-FACTORIAL PAX6 reporter transcription, RNA readout; actives raise or lower the signal. Summed up:
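DMSO-referenced bidirectional fits of reporter mRNA fluorescence; HepG2 with transient cis-promoter MRTUs, 24 h post-dose, RT-PCR plus capillary electrophoresis detection.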

Assay [3] is described as follows: ATG_PXRE_CIS: Attagene CIS-FACTORIAL HepG2 Assay for human Pregnane X Receptor Element (PXRE) (AID 2282957). The conditions noted are these: HepG2 Attagene CIS-FACTORIAL PXRE reporter, mRNA; actives raise or lower the signal. The gist of the method:
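Read-out: fluorescence of reporter-specific RT-PCR products resolved by capillary electrophoresis, fitted bidirectionally relative to DMSO. Human HepG2 liver cells carried transfected cis-promoter reporter units and were exposed to chemicals for 24 h.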

Assay [4] in a line: ATG_PPRE_CIS: Attagene CIS-FACTORIAL HepG2 Assay for human Peroxisome Proliferator-activated Response Element (PPRE) (AID 2282958). The settings on record: HepG2 PPRE cis-element reporter, Attagene transcription factor profiling; actives raise or lower the signal. Summed up: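 After human HepG2 hepatoma cells were transiently transfected with cis-promoter reporter constructs, they were exposed to test chemicals for 24 hours. Reporter RNA was then reverse-transcribed, PCR-amplified, FAM-labeled, HpaI-digested and quantified by capillary electrophoresis.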

Assay [5] can be described thus: ATG_RORE_CIS: Attagene CIS-FACTORIAL HepG2 Assay for human RAR-related Orphan Receptor Element (RORE) (AID 2282959). The settings on record: HepG2 Attagene cis-factorial RORE reporter, mRNA; actives raise or lower the signal. The gist of the method:
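Measured here: transcript induction of a cis-regulated reporter in HepG2 cells transiently transfected via FuGene 6. After 24 h, RNA was processed by RT-PCR and fluorescent capillary electrophoresis; DMSO defined baseline activity.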

Assay [6] can be described thus: ATG_Sox_CIS: Attagene CIS-FACTORIAL HepG2 Assay for human SRY-box transcription factor (SOX) (AID 2282960). The settings on record: HepG2 Attagene cis-factorial SOX reporter, mRNA; actives raise or lower the signal. Summed up: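 Using transiently transfected HepG2 cells, reporter transcription driven by cis elements was assessed 24 h after dosing. Signal was fluorescence of capillary-separated RT-PCR products, with DMSO defining baseline activity.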

In assay [7] the target is Signal transducer and activator of transcription 3 (Homo sapiens) (UniProt P40763). The assay is described as follows: ATG_STAT3_CIS: Attagene CIS-FACTORIAL HepG2 Assay for human Signal Transducer and Activator of Transcription 3 (STAT3) (AID 2282963). The settings on record: HepG2, Attagene cis-factorial STAT3 reporter transcription; actives raise or lower the signal. Summed up:
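Cis-factorial format: endogenous transcription factors in HepG2 drive transfected reporter units. After 24 h treatment, reporter RNA was reverse-transcribed, amplified, FAM-labelled and HpaI-digested before CE analysis; activity scored in both directions against DMSO.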

Assay [8] is described as follows: ATG_TA_CIS: Attagene CIS-FACTORIAL HepG2 Assay for human TA Basal Promoter (AID 2282964). The settings on record: HepG2 Attagene CIS-factorial TA basal promoter reporter; actives raise or lower the signal. Summed up:
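Multiplexed mRNA reporter assay, HepG2, 24 h. Reporter cDNA amplified, 6-FAM primer-extended, HpaI-cut, CE-sized; DMSO = negative control and baseline.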

The nature of assay [9]: ATG_TCF_b_cat_CIS: Attagene CIS-FACTORIAL HepG2 Assay for human T-Cell-Factor with beta-catenin (TCF/b-cat) (AID 2282965). The settings on record: HepG2 TCF/beta-catenin cis-reporter transcription, actives raise or lower the signal. Summed up:
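Endogenous TCF/LEF activity read as reporter transcript level via RT-PCR and capillary electrophoresis fluorescence in transfected HepG2, 24 h exposure; gain or loss of signal fitted against DMSO controls.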

A short description of assay [10]: ATG_TAL_CIS: Attagene CIS-FACTORIAL HepG2 Assay for human TAL Basal Promoter (AID 2282966).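 Note: background control endpoint measuring basal TAL promoter reporter mRNA not a specific factor.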 The conditions noted are these: HepG2 Attagene cis-factorial TAL promoter reporter; actives raise or lower the signal. The gist of the method: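 HepG2, transient MRTU transfection, 24 h compound exposure; RNA → oligo(dT) RT → PCR → 6-FAM primer extension → HpaI digest → CE fluorescence. Bidirectional curve fit vs DMSO. Background-control readout.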

Assay [11] is described as follows: ATG_VDRE_CIS: Attagene CIS-FACTORIAL HepG2 Assay for human Vitamin D Receptor Element (VDRE) (AID 2282968). The conditions noted are these: HepG2 VDRE cis-reporter transcription, actives raise or lower the signal. The gist of the method: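 Measures endogenous factor activity through cis-element-driven reporter transcripts in transiently transfected HepG2. Cells are treated 24 h; reporter mRNA is quantified by RT-PCR and capillary electrophoresis; fitting is bidirectional.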

The target of assay [12] is Estrogen receptor (Homo sapiens) (UniProt P03372). The assay is described as follows: ATG_ERa_TRANS: Attagene TRANS-FACTORIAL HepG2 Assay for human Estrogen Receptor alpha (ERa) (AID 2282970; active = hit-call score of the fitted dose curve at least 0.9, where 1 is the maximum). The settings on record: HepG2 Attagene TRANS ERa GAL4 reporter, mRNA. Summed up: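 Reporter mRNA induction after 24 hours, detected by fluorescent RT-PCR and capillary electrophoresis, gives the read-out. Cells are HepG2 transiently transfected with GAL4-UAS reporter transcription units responding to chimeric NR-Gal4. Activity is taken as gain of signal over DMSO baseline.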

Assay [13] concerns the target X-box-binding protein 1 (Homo sapiens) (UniProt P17861). The assay is described as follows: ATG_Xbp1_CIS: Attagene CIS-FACTORIAL HepG2 Assay for human X-box Binding Protein 1 (XBP1) (AID 2282972). The conditions noted are these: HepG2 XBP1 cis-element reporter, Attagene multiplex; actives raise or lower the signal. The gist of the method: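 Changes in reporter transcript abundance, read by RT-PCR and capillary electrophoresis, reflect endogenous transcription factor activity. Transfected HepG2 cells received compound for 24 hours; DMSO defined baseline for bidirectional analysis.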

The nature of assay [14]: ATG_M_19_TRANS: Attagene TRANS-FACTORIAL HepG2 Assay for M19 Transcription Factor (Internal Marker) (AID 2282974; active = hit-call score of the fitted dose curve at least 0.9, where 1 is the maximum). The settings on record: HepG2 Attagene TRANS-FACTORIAL M19 internal marker reporter. The gist of the method: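 Gain-of-signal in reporter mRNA, relative to DMSO, was scored from capillary electrophoresis fluorescence. HepG2 cells carried transiently transfected multiple reporter transcription units and were incubated with test chemicals for 24 h.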

The nature of assay [15]: ATG_GAL4_TRANS: Attagene TRANS-FACTORIAL HepG2 Assay for GAL4 (Internal Marker) (AID 2282976; active = hit-call score of the fitted dose curve at least 0.9, where 1 is the maximum). The conditions noted are these: HepG2 Attagene TRANS GAL4 internal marker reporter. Summed up:
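RT-PCR/capillary electrophoresis readout of reporter mRNA. HepG2, transient MRTU transfection (GAL4-UAS reporters), 24 h compound exposure. Background-control endpoint, positive direction vs DMSO baseline.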

In assay [16] the target is Transcription factor Sp1 (Homo sapiens) (UniProt P08047). The assay is described as follows: ATG_Sp1_CIS: Attagene CIS-FACTORIAL HepG2 Assay for human Specificity Protein 1 (Sp1) (AID 2282961). The conditions noted are these: HepG2 Sp1 cis-reporter transcription, actives raise or lower the signal. Summed up:
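After transient transfection of HepG2 cells with cis-promoter reporter units and 24 h chemical treatment, reporter transcripts were quantified by RT-PCR and capillary electrophoresis fluorescence. Gain- and loss-of-signal fitted against DMSO.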

Assay [17] is described as follows: ATG_SREBP_CIS: Attagene CIS-FACTORIAL HepG2 Assay for human Sterol Regulatory Element Binding (SREBP) (AID 2282962). The settings on record: HepG2 Attagene cis-factorial SREBP reporter, mRNA; actives raise or lower the signal. The gist of the method:
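In this cis-format assay, HepG2 liver cells express reporters controlled by promoter elements responsive to native transcription factors. Exposure lasts 24 h; reporter mRNA fluorescence from capillary electrophoresis gives the signal, fitted bidirectionally against DMSO.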

Assay [18] can be described thus: ATG_TGFb_CIS: Attagene CIS-FACTORIAL HepG2 Assay for human Transforming Growth Factor (TGF) (AID 2282967). The settings on record: HepG2 Attagene CIS TGFb reporter, mRNA transcription; actives raise or lower the signal. Summed up:
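Transcript-level reporter readout: HepG2 transfectants, 24 h exposure, RNA to cDNA, reporter-specific PCR, fluorescent primer extension, capillary sizing against ROX standards. Gain- or loss-of-signal relative to DMSO.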

For assay [19], the target named is Nuclear receptor subfamily 1 group I member 3 (Homo sapiens) (UniProt Q14994). The assay is described as follows: ATG_CAR_TRANS: Attagene TRANS-FACTORIAL HepG2 Assay for human Constitutive Androstane Receptor (CAR) (AID 2282969; active = hit-call score of the fitted dose curve at least 0.9, where 1 is the maximum;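 note: activators raise reporter mRNA above DMSO so AC50 marks induction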). The conditions noted are these: HepG2 Attagene TRANS-FACTORIAL CAR reporter. The gist of the method: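 Signal is reporter mRNA induction relative to DMSO, measured 24 h after dosing by RT-PCR with fluorescent primer extension and capillary electrophoresis. Human HepG2 liver cells carried transiently transfected chimeric NR-Gal4/GAL4-UAS reporter constructs.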

The target in assay [20] is Steroid hormone receptor ERR1 (Homo sapiens) (UniProt P11474). The assay is described as follows: ATG_ERRa_TRANS: Attagene TRANS-FACTORIAL HepG2 Assay for human Estrogen-Related Receptor alpha (ERRa) (AID 2282971; active = hit-call score of the fitted dose curve at least 0.9, where 1 is the maximum). The conditions noted are these: HepG2 Attagene TRANS reporter, ERRa transactivation. The gist of the method: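 Transfected HepG2, 24 h dosing, ERRa-Gal4 chimera driving GAL4-UAS reporter. Readout: reporter mRNA via RT-PCR plus capillary electrophoresis (fluorescence). Positive direction vs DMSO control.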

Inconclusive results are not listed. The source made the active and inactive calls. Rule for the calls, unless noted: active = hit-call score of the fitted dose curve at least 0.9, where 1 is the maximum; inactive = score below 0.9.

As usually defined, the AC50 is the concentration at which the activity in the assay is half-maximal.

Chain of Transcription factor Sp1 (Homo sapiens) (P08047 whole entry, looked up): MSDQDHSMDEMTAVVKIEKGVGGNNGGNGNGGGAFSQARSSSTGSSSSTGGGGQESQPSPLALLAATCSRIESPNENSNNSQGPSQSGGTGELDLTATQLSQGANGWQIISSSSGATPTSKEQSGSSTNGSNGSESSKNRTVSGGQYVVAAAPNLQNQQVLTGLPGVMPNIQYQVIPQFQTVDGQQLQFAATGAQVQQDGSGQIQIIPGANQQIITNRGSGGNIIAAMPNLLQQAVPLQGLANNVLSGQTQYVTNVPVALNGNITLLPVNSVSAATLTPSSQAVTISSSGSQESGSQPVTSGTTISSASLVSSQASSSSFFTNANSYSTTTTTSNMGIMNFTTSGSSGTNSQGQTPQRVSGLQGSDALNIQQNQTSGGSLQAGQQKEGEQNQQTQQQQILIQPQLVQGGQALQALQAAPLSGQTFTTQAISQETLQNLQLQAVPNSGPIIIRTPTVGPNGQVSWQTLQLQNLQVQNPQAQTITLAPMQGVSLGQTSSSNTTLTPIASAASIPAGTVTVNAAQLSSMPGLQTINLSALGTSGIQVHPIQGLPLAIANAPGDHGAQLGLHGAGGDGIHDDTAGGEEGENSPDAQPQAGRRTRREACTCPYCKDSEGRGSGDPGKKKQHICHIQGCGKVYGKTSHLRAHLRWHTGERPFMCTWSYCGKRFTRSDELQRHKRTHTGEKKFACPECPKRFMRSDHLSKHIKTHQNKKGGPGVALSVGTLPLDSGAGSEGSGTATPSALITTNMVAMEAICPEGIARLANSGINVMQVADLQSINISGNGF
Chain of Nuclear receptor subfamily 1 group I member 3 (Homo sapiens) (Q14994 whole entry, looked up, the tested form may be a part): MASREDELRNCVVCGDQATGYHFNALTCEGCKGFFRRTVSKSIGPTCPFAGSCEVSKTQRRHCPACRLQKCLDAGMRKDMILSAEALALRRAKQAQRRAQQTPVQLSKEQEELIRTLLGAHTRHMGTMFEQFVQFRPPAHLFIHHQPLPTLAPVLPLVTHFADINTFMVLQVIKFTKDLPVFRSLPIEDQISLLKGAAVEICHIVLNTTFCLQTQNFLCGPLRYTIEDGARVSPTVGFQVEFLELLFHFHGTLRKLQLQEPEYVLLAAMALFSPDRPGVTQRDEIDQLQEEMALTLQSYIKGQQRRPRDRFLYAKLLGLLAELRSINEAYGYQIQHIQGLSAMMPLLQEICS
Chain of X-box-binding protein 1 (Homo sapiens) (P17861 whole entry, looked up): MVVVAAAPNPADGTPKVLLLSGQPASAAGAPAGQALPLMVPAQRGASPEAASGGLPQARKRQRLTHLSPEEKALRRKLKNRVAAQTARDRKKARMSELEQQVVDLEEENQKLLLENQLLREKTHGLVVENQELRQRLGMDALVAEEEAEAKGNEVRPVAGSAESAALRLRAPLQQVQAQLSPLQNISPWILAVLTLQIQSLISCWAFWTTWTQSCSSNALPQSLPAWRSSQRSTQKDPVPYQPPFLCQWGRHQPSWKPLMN
Chain of Paired box protein Pax-6 (Homo sapiens) (P26367 whole entry, looked up): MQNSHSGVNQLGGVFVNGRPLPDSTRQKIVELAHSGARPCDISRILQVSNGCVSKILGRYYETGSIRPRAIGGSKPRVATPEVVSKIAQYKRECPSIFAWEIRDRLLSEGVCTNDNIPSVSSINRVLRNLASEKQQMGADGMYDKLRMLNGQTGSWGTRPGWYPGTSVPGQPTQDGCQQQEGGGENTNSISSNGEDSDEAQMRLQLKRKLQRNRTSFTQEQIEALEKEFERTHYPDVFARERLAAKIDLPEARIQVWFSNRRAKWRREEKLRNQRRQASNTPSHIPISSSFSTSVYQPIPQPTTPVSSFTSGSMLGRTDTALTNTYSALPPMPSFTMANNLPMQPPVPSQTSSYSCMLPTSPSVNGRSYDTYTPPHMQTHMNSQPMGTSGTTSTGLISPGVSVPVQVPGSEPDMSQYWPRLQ
Chain of Signal transducer and activator of transcription 3 (Homo sapiens) (P40763 whole entry, looked up): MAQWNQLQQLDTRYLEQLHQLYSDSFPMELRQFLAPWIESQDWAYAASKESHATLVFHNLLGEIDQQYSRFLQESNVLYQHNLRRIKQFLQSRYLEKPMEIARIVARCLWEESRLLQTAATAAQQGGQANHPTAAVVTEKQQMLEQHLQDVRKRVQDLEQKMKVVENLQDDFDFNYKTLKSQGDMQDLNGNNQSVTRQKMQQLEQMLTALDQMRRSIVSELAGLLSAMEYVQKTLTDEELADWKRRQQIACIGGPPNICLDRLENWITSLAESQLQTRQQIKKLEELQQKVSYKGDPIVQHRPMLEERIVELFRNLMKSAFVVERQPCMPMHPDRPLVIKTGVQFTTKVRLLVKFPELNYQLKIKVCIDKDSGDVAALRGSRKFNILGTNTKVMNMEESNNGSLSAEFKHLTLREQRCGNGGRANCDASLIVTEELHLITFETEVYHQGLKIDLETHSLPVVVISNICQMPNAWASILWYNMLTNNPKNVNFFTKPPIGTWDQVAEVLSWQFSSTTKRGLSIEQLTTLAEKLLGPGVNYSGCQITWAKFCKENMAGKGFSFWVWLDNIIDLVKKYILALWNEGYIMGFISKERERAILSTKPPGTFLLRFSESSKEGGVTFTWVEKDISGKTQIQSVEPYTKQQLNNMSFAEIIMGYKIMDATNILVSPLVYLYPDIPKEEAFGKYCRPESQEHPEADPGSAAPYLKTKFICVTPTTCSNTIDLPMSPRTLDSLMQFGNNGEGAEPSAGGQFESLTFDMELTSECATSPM
Chain of Estrogen receptor (Homo sapiens) (P03372 whole entry, looked up, the tested form may be a part): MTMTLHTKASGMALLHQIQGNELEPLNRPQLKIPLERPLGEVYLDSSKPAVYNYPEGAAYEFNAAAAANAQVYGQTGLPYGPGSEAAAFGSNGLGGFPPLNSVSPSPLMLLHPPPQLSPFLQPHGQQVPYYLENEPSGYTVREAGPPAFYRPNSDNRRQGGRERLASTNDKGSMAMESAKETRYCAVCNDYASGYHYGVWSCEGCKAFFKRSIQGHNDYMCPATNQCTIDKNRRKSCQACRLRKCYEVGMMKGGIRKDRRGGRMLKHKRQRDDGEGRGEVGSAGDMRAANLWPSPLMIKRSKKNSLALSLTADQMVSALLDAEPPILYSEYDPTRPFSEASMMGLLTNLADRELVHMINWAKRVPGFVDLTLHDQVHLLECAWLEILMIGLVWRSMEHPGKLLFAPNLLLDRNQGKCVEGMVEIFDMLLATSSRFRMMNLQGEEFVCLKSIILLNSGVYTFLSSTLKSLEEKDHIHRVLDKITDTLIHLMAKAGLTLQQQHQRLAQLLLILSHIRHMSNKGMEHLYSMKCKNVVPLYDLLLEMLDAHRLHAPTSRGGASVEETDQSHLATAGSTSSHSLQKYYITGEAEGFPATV
Chain of Steroid hormone receptor ERR1 (Homo sapiens) (P11474 whole entry, looked up, the tested form may be a part): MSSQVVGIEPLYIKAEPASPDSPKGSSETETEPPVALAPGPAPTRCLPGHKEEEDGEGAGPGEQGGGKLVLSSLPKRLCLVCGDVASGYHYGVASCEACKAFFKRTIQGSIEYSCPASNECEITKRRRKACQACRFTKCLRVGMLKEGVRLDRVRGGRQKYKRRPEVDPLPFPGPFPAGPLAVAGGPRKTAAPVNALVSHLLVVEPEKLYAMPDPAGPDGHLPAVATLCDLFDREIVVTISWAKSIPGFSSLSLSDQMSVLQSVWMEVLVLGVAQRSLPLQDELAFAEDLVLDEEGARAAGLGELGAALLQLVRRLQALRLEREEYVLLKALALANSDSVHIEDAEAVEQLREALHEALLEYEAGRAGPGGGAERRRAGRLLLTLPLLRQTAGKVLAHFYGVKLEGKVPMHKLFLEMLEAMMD

For `COC(=O)c1cccc(C(=O)OC)c1`, the result in [1], in assay [2], in assay [3], in [4], in assay [5] and in [6] was inactive. The call in [7], in assay [8], in assay [9], in [10], in assay [11] and in assay [12] was inactive. In addition, the compound was classed as inactive in assay [13], in assay [14] and in assay [15].
With `[Cl][Dy]([Cl])[Cl]`, the outcome in [1], in [2], in [3], in assay [5], in assay [6] and in assay [16] was inactive. The compound was classed as inactive in [17], in assay [8], in assay [9], in assay [18], in assay [11] and in [12]. For the same compound, the result in assay [13], in assay [14] and in [15] was inactive.
Consider `CC1(C)[C@H](C=C(Cl)Cl)[C@H]1C(=O)OCc1cccc(Oc2ccccc2)c1`, for which the result in assay [1], in assay [2], in [5], in assay [6], in [17] and in assay [7] was inactive. Also, the outcome in assay [8], in assay [9], in assay [10], in assay [18], in assay [19] and in [13] was inactive. In addition, the call in assay [14] and in assay [15] was inactive. The AC50 in [3] was 3.1 µM (active); in [11] it was 4.62 µM (active); in [12] it was 8.45 µM (active).
For `CC(CO)c1ccccc1` (stereo unspecified), the result in assay [1], in assay [2], in assay [3], in assay [5], in assay [6] and in assay [16] was inactive. For the same compound, the outcome in [17], in [7], in assay [8], in assay [9], in assay [10] and in assay [18] was inactive. Besides, the outcome in [19], in assay [12], in assay [13], in assay [14] and in [15] was inactive.
With `CCCCCCCCOS(=O)(=O)O`, the result in assay [1], in assay [2], in [3], in assay [5], in assay [6] and in assay [17] was inactive. Also, the call in [7], in assay [8], in [9], in assay [10], in assay [18] and in assay [19] was inactive. The compound was classed as inactive in assay [20], in assay [13] and in assay [15]. The figures for the AC50 in assay [4] and in assay [12] were 31.3 µM (active) and 100 µM (active), respectively.
As to `CCCCN(CCO)CCO`, the outcome in assay [1], in assay [2], in assay [3], in assay [5], in [6] and in assay [16] was inactive. Also, the compound was called inactive in assay [17], in [7], in assay [8], in [9], in [10] and in assay [18]. Also, the outcome in assay [11], in assay [12] and in [13] was inactive.
For `OC[C@H]1O[C@@H](O[C@H]2[C@H](O)[C@@H](O)[C@H](O)O[C@@H]2CO)[C@H](O)[C@@H](O)[C@H]1O`, the result in assay [1], in assay [2], in [3], in assay [4], in assay [6] and in assay [16] was inactive. In addition, the compound was classed as inactive in assay [17], in [7], in [8], in [10], in [19] and in assay [12]. Besides, the result in [13], in [14] and in assay [15] was inactive.
